# Tests used:
# [1] = biological target: RAF proto-oncogene serine/threonine-protein kinase (Homo sapiens) (UniProt P04049); conditions: at 1 µM;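 also: values are the mean percent inhibition of CRAF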
# [2] = biological target: T1, Interleukin-1 receptor-associated kinase 4 (Homo sapiens) (UniProt Q9NWZ3); conditions: at 0.1 µM
# T1 sequence (whole entry): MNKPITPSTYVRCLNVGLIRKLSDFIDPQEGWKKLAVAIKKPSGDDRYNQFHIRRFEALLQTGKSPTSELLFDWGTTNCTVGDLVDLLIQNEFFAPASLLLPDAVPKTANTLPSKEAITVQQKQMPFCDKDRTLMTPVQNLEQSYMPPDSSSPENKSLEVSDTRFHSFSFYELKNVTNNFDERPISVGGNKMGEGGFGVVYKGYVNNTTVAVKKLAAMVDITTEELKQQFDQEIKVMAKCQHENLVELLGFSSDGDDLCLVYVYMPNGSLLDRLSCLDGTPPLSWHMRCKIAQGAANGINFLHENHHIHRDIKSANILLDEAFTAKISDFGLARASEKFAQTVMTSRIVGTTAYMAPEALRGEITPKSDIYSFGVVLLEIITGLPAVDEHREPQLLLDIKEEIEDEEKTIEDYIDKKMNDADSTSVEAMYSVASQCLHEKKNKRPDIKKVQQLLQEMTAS
# [3] = biological target: T1, Interleukin-1 receptor-associated kinase 4 (Homo sapiens); conditions: at 1 µM
# [4] = biological target: Leucine-rich repeat serine/threonine-protein kinase 2 (Homo sapiens) (UniProt Q5S007); conditions: at 0.1 µM
# [5] = biological target: Leucine-rich repeat serine/threonine-protein kinase 2 (Homo sapiens) (UniProt Q5S007); conditions: at 1 µM
# [6] = test system: Leucine-rich repeat serine/threonine-protein kinase 2 (Homo sapiens), Q5S007 [G2019S]; conditions: at 0.1 µM
# [7] = test system: Leucine-rich repeat serine/threonine-protein kinase 2 (Homo sapiens), Q5S007 [G2019S]; conditions: at 1 µM
# Chain of Leucine-rich repeat serine/threonine-protein kinase 2 (Homo sapiens) (Q5S007 whole entry): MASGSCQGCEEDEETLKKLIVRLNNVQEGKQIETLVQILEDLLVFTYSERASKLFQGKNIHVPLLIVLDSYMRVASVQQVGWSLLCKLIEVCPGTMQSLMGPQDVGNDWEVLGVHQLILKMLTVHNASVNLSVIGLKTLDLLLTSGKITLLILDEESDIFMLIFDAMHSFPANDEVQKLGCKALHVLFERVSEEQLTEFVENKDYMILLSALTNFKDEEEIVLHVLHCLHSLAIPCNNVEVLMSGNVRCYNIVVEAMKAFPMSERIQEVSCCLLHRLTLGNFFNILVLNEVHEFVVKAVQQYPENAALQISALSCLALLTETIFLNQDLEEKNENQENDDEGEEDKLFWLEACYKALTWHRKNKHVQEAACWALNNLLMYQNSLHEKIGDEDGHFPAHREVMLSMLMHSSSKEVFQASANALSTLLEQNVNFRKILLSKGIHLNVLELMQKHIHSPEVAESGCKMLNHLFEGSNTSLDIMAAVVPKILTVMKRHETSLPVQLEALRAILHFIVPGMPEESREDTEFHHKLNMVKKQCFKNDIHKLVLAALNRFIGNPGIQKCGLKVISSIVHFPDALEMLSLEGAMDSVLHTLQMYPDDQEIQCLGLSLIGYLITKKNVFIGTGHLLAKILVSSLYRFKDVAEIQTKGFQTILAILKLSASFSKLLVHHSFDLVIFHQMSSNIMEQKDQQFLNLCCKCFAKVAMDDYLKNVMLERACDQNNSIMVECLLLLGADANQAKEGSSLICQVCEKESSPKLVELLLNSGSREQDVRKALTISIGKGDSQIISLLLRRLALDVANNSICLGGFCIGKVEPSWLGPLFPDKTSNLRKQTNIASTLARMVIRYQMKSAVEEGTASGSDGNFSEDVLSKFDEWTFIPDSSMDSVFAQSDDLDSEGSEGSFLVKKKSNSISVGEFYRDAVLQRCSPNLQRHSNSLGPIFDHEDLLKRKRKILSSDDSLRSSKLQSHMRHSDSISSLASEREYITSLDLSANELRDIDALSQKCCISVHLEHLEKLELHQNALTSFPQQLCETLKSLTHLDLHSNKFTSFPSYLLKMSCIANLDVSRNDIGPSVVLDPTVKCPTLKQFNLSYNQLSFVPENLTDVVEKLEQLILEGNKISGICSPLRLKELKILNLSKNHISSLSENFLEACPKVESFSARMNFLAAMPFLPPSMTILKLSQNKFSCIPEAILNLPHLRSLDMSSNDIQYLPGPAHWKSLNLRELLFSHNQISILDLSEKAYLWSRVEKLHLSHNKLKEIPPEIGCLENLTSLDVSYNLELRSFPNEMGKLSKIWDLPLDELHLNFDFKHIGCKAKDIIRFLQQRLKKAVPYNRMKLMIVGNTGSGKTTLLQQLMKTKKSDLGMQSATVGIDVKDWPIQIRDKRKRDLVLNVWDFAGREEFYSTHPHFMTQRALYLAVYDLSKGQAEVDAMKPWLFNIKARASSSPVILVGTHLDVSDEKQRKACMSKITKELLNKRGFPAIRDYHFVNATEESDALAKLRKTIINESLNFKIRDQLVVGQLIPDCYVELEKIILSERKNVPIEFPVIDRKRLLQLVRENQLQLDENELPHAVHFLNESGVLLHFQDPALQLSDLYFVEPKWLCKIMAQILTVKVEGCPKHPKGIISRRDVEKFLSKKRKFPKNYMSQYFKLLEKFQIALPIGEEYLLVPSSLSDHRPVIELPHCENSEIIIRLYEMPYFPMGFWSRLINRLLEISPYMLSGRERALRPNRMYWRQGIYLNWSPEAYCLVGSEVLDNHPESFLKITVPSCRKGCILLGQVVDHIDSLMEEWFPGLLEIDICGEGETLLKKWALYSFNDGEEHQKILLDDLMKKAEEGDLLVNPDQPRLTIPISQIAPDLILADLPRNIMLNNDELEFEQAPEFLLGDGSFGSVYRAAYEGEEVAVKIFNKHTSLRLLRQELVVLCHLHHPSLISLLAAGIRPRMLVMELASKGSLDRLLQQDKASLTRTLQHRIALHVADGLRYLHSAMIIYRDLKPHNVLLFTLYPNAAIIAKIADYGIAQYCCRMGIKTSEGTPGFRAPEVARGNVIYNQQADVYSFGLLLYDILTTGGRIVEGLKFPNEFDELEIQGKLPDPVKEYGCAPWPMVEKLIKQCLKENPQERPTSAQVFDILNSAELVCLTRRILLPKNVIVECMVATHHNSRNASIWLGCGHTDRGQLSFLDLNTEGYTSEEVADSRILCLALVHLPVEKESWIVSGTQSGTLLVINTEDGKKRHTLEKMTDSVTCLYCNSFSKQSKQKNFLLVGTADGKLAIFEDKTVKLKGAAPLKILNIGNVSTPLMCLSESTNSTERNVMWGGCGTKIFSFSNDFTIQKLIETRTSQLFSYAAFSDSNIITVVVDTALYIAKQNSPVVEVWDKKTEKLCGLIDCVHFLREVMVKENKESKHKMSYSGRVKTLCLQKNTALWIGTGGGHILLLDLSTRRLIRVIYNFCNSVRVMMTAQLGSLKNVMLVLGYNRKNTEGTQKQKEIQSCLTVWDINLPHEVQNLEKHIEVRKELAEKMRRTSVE
# Chain of Leucine-rich repeat serine/threonine-protein kinase 2 (Homo sapiens), Q5S007 [G2019S] (Q5S007 whole entry G2019S): as the sequence (Q5S007 whole entry) above, with G2019S counted along it
# Chain of RAF proto-oncogene serine/threonine-protein kinase (Homo sapiens) (P04049 whole entry): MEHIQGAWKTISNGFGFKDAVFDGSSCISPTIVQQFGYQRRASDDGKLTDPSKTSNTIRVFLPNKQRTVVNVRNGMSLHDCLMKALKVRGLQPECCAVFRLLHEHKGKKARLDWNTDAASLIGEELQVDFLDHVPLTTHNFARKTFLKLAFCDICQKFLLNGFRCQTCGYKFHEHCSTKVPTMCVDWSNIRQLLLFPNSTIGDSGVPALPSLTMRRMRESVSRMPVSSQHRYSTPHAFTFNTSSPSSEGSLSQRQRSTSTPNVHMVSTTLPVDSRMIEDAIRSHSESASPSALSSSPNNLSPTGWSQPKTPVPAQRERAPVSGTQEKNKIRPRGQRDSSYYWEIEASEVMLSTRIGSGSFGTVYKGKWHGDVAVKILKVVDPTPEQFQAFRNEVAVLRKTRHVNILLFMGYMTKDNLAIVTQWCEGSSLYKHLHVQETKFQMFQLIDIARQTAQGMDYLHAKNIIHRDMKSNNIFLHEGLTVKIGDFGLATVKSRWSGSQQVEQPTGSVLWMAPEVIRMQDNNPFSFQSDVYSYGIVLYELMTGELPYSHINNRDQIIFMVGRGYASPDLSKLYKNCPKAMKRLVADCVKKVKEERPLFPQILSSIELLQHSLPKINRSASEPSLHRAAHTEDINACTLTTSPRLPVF
Compound,inhibition [1] [%],inhibition [2] [%],inhibition [3] [%],inhibition [4] [%],inhibition [5] [%],inhibition [6] [%],inhibition [7] [%]
COc1cc2ncn(-c3cc(OCc4ccccc4C(F)(F)F)c(C(C)=O)s3)c2cc1OC,-1.56,0.98,1.4,3.23,6.15,3.58,6.68
Cc1nnc(-c2ccc(C)c(-c3ccc(C(=O)NCc4ccc(Cl)cc4)cc3)c2)o1,-0.47,4.09,2.12,-4.32,-3.04,-2.08,-4
O=C(Nc1ccc(Oc2ccc3[nH]c(NC(=O)c4ccccc4)nc3c2)cc1)Nc1cc(C(F)(F)F)ccc1F,17.9,-1.64,2.09,13,18.4,6.22,36.1
COc1ccc(C2=C(N3CCc4ccccc43)C(=O)NC2=O)cc1,-3.87,5.89,2.48,3.04,10.9,4.7,13.9
Cc1ccc(C(=O)NC(C)C)cc1-c1ccc(C(=O)NCC2CC2)cc1,-1.23,-1.36,-0.58,-0.57,-1.69,0.59,2.07
C[C@@H](Oc1cc(-n2cnc3ccc(OCC4CCN(C)CC4)cc32)sc1C(N)=O)c1ccccc1Cl,8.07,2.66,6.25,8.16,17.3,11.1,33.5
COc1cc2ncn(-c3cc(OCc4cccs4)c(C(N)=O)s3)c2cc1OC,6.17,-3.1,1.66,2.29,9.04,15.9,54
COc1ccc2ncn(-c3cc(O[C@H](C)c4ccccc4Cl)c(C(N)=O)s3)c2c1,0.5,1.46,1.82,-2.19,9.87,2.01,20.2
CN(C)CCOc1ccc(-c2cc(-c3ccc4c(c3)CCC4=NO)c(-c3ccncc3)o2)cc1,39.8,-0.42,0.12,1.03,3.55,1.85,2.48
c1ccc(-c2n[nH]cc2-c2ccnc(-c3ccc(OCCN4CCOCC4)cc3)c2)nc1,0.21,2.23,0.43,11,8.18,6.06,13.7
CCC(=O)Nc1ccc(C)c(-c2ccc(C(=O)NCC3CC3)cc2)c1,-0.29,1.62,2.19,-0.86,1.68,0.68,2.28
O=C1Nc2ccccc2/C1=C/Nc1ccc(-n2cncn2)cc1,5.44,2.2,2.52,4.2,9.2,6.6,23.9
NS(=O)(=O)c1ccc(N/N=C2\C(=O)Nc3ccc(C(=O)NCCCn4ccnc4)cc32)cc1,17.5,3.89,1.67,7.05,18.7,11.1,38.8
Fc1ccc(-c2ncn(C3CCNCC3)c2-c2ccnc(Oc3ccc(F)c(F)c3)n2)cc1,-0.68,1.33,1.17,-3.16,-4.05,0.63,2.39
COc1cc(Nc2ncc(-c3ccccc3)o2)cc(OC)c1OC,-4.59,-0.52,0.55,0.73,8.78,4.17,21.3
CCc1ccc(Oc2nccc(-c3c(-c4ccc(F)cc4)ncn3C3CCNCC3)n2)cc1,-0.51,2.21,2.52,0.68,6,3.1,6.63
Cc1ccc(C(=O)NC2CCC2)cc1-c1ccc(C(=O)NCC2CC2)cc1,-1.36,3.77,1.51,2.63,2.18,2.78,5.64
NS(=O)(=O)c1ccc(Nc2cc(-c3ccc(O)c(F)c3)n[nH]2)cc1,0.94,3.6,-1.08,1.51,13.2,4.54,29.7
COc1cc(C)c(N(C)C(=O)CN(C)C)cc1Nc1nc(Nc2cccc(F)c2C(N)=O)c2cc[nH]c2n1,-0.93,-1.54,1.55,20.4,18.8,45.5,57.7
CNC(=O)c1cncc(/C=C/c2c(C)cccc2C)c1,-0.25,-1.78,0.42,-5.56,-1.97,-3.85,-1.34
N#Cc1ccc(Oc2nccc(-c3c(-c4ccc(F)cc4)ncn3C3CCNCC3)n2)cc1,-0.95,2.17,2.43,2.8,3.91,4.91,4.95
Fc1ccc(-c2c(-c3ccncc3)nc3n2CCS3)cc1,-2.98,1.96,1.7,-3.32,-2.49,-1.05,0.48
C#Cc1cccc(Nc2ncnc3ccc(OCCCCNCCS(C)(=O)=O)cc23)c1,-0.78,4.25,2.41,-4.32,1.7,-0.62,5.54

Compound,inhibition [1] [%],inhibition [2] [%],inhibition [3] [%],inhibition [4] [%],inhibition [5] [%],inhibition [6] [%],inhibition [7] [%]
COc1cc(Nc2ncc3c(C)nc(-c4cccc(Oc5ccccc5)c4)n3n2)cc(OC)c1OC,-0.45,-1.6,0.83,11.7,18.3,13.8,47.3
O=C(NCC1CC1)c1ccc(-c2cccc(C(=O)NC3CC3)c2)cc1,7.69,-3.46,0.85,3.26,6.31,1.46,5.03
CCc1cccc(CC)c1/C=C/c1cncc(C(=O)NC)c1,-1.79,-3.49,1.51,3.05,4.51,2.33,7.93
CN(C)c1ccc2c(c1)/C(=C/Nc1ccc(S(N)(=O)=O)cc1)C(=O)N2,-6.53,2.88,0.86,5.77,16.7,7.03,36.4
CN(C)CCCNc1nccc(-c2c(-c3ccc(F)cc3)nn3cc(C(F)(F)F)ccc23)n1,0.11,-2.77,1.66,-2,1.95,-0.33,2.73
CCN(CC)Cc1ccc(Nc2nccc(-c3cnn4ncccc34)n2)cc1,1.56,1.17,3.85,-6.19,8.65,0.1,19
NC(=O)c1cc(-c2ccncc2)cc(-c2ccccc2)c1N,-6.49,2.85,2.52,3.59,8.2,4.3,12.3
COc1cc2ncn(-c3cc(OCCc4ccccc4)c(C(N)=O)s3)c2cc1OC,-9.47,2.95,0.72,4.52,10.8,6.42,32.5
CCc1nccc2c1nc(-c1nonc1N)n2CC,-5.16,2.27,-1.82,0.68,2.47,0.78,2.99
Nc1nccc(-c2c(-c3ccc(F)cc3)ncn2C2CCC(O)CC2)n1 (stereo not given),-9.19,-0.79,-1,-0.71,0.86,1.56,4.03
COc1cc(Nc2ncc3c(C)nc(-c4cccc(C(F)(F)F)c4)n3n2)cc(OC)c1OC,-2.3,-2.83,1.37,8.04,17.4,11.1,39.6
Clc1ccc(CNc2nccc(-c3cnn4ncccc34)n2)cc1,-1.19,-1.73,2.1,1.21,14,1.24,13
Fc1ccc(-c2nc3n(c2-c2ccncc2)CCS3)cc1,-0.15,3.38,2.37,-3.58,-3.17,-0.21,-0.63
O=C(Nc1n[nH]c2cc(-c3ccccc3)ccc12)C1CC1,1.41,2.36,2.04,2.57,6.05,3.85,7.95
COc1ccc2cc(-c3c(-c4ccncc4)nc(-c4ccc([S+](C)[O-])cc4C)n3C)ccc2c1 (stereo not given),2.82,-4.88,-0.25,-0.88,0.64,0.88,4.04
CN1CCN(CCCNc2nc3ccc(Oc4ccc(NC(=O)Nc5cc(C(F)(F)F)ccc5F)cc4)cc3[nH]2)CC1,-5.93,-3.98,1.11,0.2,9.72,0.21,4.43
O=C(Nc1n[nH]c2cc(-c3cc(F)ccc3F)ccc12)C1CC1,-0.98,2.21,1.18,2.33,3.26,1.81,6.24
COC(=O)Nc1nc2ccc(Sc3ccc(NC(=O)Nc4cc(C(F)(F)F)ccc4F)cc3)cc2[nH]1,50,-0.12,0.72,0.83,9.98,0.3,4.85
NS(=O)(=O)c1ccc(N/N=C2\C(=O)Nc3ccc(-c4cnco4)cc32)cc1,-0.01,0.31,1.08,9.37,52.5,32.2,55.8
Cc1ccc(NC(=O)c2ccoc2)cc1-c1ccc(C(=O)NCC2CC2)cc1,-0.41,1.67,2,1.24,4.06,2.32,2.75
COc1cccc(/C=N/Nc2ncnc3c2cnn3-c2cccc(OC)c2)c1,-1.82,1.63,2.48,-1.62,0.55,0.17,5.07
O=C1Nc2ccc(I)cc2C1=Cc1cc(Br)c(O)c(Br)c1,11.3,1.47,2.1,19.2,71.9,37.4,78
c1ccc(Oc2ccc(Nc3ncc(-c4ccccc4)o3)cc2)cc1,1.5,1.75,0.97,1.55,3.95,4.15,6.81

Compound,inhibition [1] [%],inhibition [2] [%],inhibition [3] [%],inhibition [4] [%],inhibition [5] [%],inhibition [6] [%],inhibition [7] [%]
Fc1ccc(-c2ncn(C3CCNCC3)c2-c2ccnc(Oc3ccc4c(c3)OCO4)n2)cc1,-0.17,2.54,2.7,5.57,11.2,6.45,10.9
O=C(Nc1n[nH]c2nc(-c3ccco3)ccc12)C1CC1,0.48,-2.9,0.56,3.59,7.47,2.37,8.01
COc1ccc2cc(-c3c(-c4ccncc4)nc(-c4ccc(S(C)(=O)=O)cc4C)n3C)ccc2c1,2.24,3.69,2.09,1.75,6.91,2.55,10.2
NC(=O)c1ccc(Oc2nccc(-c3c(-c4ccc(F)cc4)ncn3C3CCNCC3)n2)cc1,0.88,2.75,3.85,0.29,5.49,3.7,7.46
NC(=O)c1cc(-c2ccc(F)cc2)cc(-c2ccncc2)c1N,8.69,2.99,1.61,0.64,0.67,0.41,0.77
Fc1ccc(-c2ncn(CCCN3CCOCC3)c2-c2ccncc2)cc1,-5.69,3.04,-0.71,0.7,3.28,1.27,4.28
COc1ccc(-c2ccc3c(NC(=O)C4CC4)n[nH]c3n2)cc1,–,2.75,0.45,1.6,5.11,2.17,3.39
NCc1ccc(-n2c(-c3nonc3N)nc3cnccc32)cc1,3.91,-0.81,2.35,17.2,53.5,22,54.1
CS(=O)(=O)CCNCc1cc(-c2cc3c(Nc4ccc(OCc5cccc(F)c5)c(Cl)c4)ncnc3s2)cs1,-3.41,2.58,3.31,0.31,4.51,1.2,5.39
O=C(Nc1n[nH]c2nc(-c3ccc(O)cc3)c(Br)cc12)C1CC1,3.99,3.81,3.24,5.19,14.1,6.34,22.4
COc1cccc(-n2cnc3c(N/N=C/c4ccncc4)ncnc32)c1,-4.3,-2.35,0.01,-1.76,7.17,0.11,18.1
FC(F)(F)c1cccc(Nc2nccc(-c3cnn4nc(-c5ccccc5)ccc34)n2)c1,-0.15,0.01,0.27,2,-0.41,2.35,4.67
Fc1ccc(-c2ncn(C3CCNCC3)c2-c2ccnc(Oc3ccc(Oc4ccccc4)cc3)n2)cc1,0.47,1.5,1.78,0.62,5.34,5.08,8.01
CS(=O)(=O)CCNCc1ccc(-c2ccc3ncnc(Nc4ccc(OCc5ccccc5)c(Br)c4)c3c2)o1,3.63,0.92,1.52,-4.59,-6.11,-1.19,-0.13
O=C1NC(=O)C(c2cccc(Cl)c2)=C1Nc1ccc(Cl)c(C(=O)O)c1,17.7,3.69,1.5,2.15,4.76,3.36,7.81
C[C@@H](Oc1cc(-n2cnc3ccc(OC4CCN(C)CC4)cc32)sc1C(N)=O)c1ccccc1Cl,0.92,1.54,3.69,-3.8,6.57,-1.8,13.5
CCS(=O)(=O)c1ccc(OC)c(Nc2ncc(-c3ccccc3Cl)o2)c1,-2.68,-1.05,3.5,2.06,10.3,1.06,13.4
CCS(=O)(=O)c1ccc(OC)c(Nc2ncc(-c3cccc(-c4ccccc4F)c3)o2)c1,-8.29,1.45,0.38,1.95,11.6,4.86,19.5
CN(c1ccc(NC(=O)Nc2c(Cl)cccc2Cl)cc1)c1ccnc(Nc2cccc(CS(C)(=O)=O)c2)n1,1.82,0.17,1.26,12.2,15.4,9.38,20.4
COc1cc(N2CCN(C(C)C)CC2)ccc1Nc1nc(Nc2ccc(F)cc2C(=O)NC[C@@H](O)CO)c2cc[nH]c2n1,2.01,3.02,2.5,10.5,14.5,48.9,55.5
C/C(Nc1ccc(S(N)(=O)=O)cc1)=C1/C(=O)Nc2ccccc21,-3.52,2.06,0.3,3.27,18.4,11.4,47.1
NC(=O)Cc1ccccc1Oc1nccc(-c2c(-c3ccc(F)cc3)ncn2C2CCNCC2)n1,-7.05,3.72,1.16,6.61,2.56,6.11,8.33

# — ChEMBL document CHEMBL1961873, “Compounds: GSK PKIS; Assays: Nanosyn kinase panel” (2012)
